Drawing on the supplement of paper PMC13380429, this text covers morphology score for 36 compounds.

The assay concerns Vero E6 infected with SARS-CoV-2. Put plainly: morphology score (similarity to uninfected cells); higher = more like uninfected cells. To be noted: 24 h.
Compound `CN1CCN(c2cccc(Nc3nc4c(-c5ccc(S(C)(=O)=O)cc5)cccn4n3)c2)CC1` (0.833333 µM) yielded a morphology score of 0.157.

Take `Fc1ccc(CN2CCC(Nc3ccc(C(F)(F)F)nn3)CC2)cc1F` (10 µM): the morphology score is -0.198.

Consider `N[C@]1(C(=O)O)CC[C@@H](C(=O)O)C1` (10 µM), for which the morphology score worked out at 0.188.

Take `C#CC[C@H](c1nc2cc(Cl)ccc2c(=O)n1Nc1ccccc1)N(CCCN)C(=O)c1cccc(Cl)c1F` (0.833333 µM): the morphology score was -0.0173.

For the compound `N=C(NCCC[C@H](N)C(=O)O)N[N+](=O)[O-]` [NG-nitro-arginine] (10 µM), the morphology score was -0.0213.

Consider `CCc1cc(C(N)=S)ccn1` [ethionamide] (10 µM), for which the morphology score came to 0.155.

In turn, `N[C@@H](Cc1c[nH]c2ccccc12)C(=O)O` [tryptophan] (10 µM) came in with a morphology score of -0.124.

Compound `O=S(=O)(N[C@H](CO)C(C(F)(F)F)C(F)(F)F)c1ccc(Cl)s1` [begacestat] (10 µM) returned a morphology score of 0.00774.

`CCC1(CC)C(=O)NC(=O)N(C)C1=O` [metharbital] (10 µM) gave a morphology score of 0.221.

For the compound `COc1cc2c(N3CCN(C(=O)Nc4ccc(OC(C)C)cc4)CC3)ncnc2cc1OCCCN1CCCCC1` [tandutinib] (10 µM), the morphology score is -0.0843.

The compound `CC(C)(O)C(=O)N1CCN(c2ccc(C(F)(F)F)c(C3=C(c4c[nH]c5ccccc45)C(=O)NC3=O)c2)CC1` (0.833333 µM) came in with a morphology score of -0.201.

For the compound `O=C(Nc1cc(Cl)cc(Cl)c1O)c1c(O)c(Cl)cc(Cl)c1Cl` [oxyclozanide] (10 µM), the morphology score amounted to 0.0306.

`CC(=O)N1CCC[C@H]1C(=O)N[C@@H](Cc1cnc[nH]1)C(=O)N[C@@H](CO)C(=O)N[C@@H](CS)C(=O)N[C@@H](CC(N)=O)C(N)=O` (10 µM) displayed a morphology score of 0.0957.

For `N=C(NCc1ccc(Cl)cc1)SCCCc1c[nH]cn1` [clobenpropit] (10 µM), the morphology score turned out to be 0.14.

As to `CN1C(=O)N(c2cc(Cl)cc(Cl)c2)C(=O)[C@@]1(C)Cc1ccc(Br)cc1` (10 µM), the morphology score was 0.25.

In the case of `O=C(NCC1(N2CCN(c3ccccc3)CC2)CCOCC1)c1cccnc1Sc1ccccc1` (10 µM), the morphology score is -0.047.

For the compound `FC(F)(F)c1ccc(CNc2ccc(Cc3c[nH]c4ncccc34)cn2)cc1` (10 µM), the morphology score came out at 0.0358.

`NS(=O)(=O)c1cc2c(cc1Cl)N=C(CSCc1ccccc1)NS2(=O)=O` [benzthiazide] (10 µM) returned a morphology score of -0.187.

`CCCCc1ccc(C(N)=O)nc1` [bupicomide] (10 µM) had a morphology score of -0.191.

In turn, `C1CCN2C[C@@H]3C[C@@H](CN4CCCC[C@@H]34)[C@H]2C1` [sparteine-sulfate] (10 µM) gave a morphology score of 0.00477.

Compound `COc1ccc2nc3cc(Cl)ccc3c(Nc3cc(CN4CCCC4)c(O)c(CN4CCCC4)c3)c2n1` [pyronaridine] (0.833333 µM) displayed a morphology score of 0.282.

Compound `C=C1CC[C@H](O)C/C1=C/C=C1\CCC[C@]2(C)[C@@H]([C@H](C)CCCC(C)(C)O)CC[C@@H]12` [calcifediol] (10 µM) yielded a morphology score of -0.0147.

In turn, `N#Cc1ccc2[nH]cc(CCCCN3CCN(c4ccc5oc(C(N)=O)cc5c4)CC3)c2c1` [vilazodone] (0.833333 µM) came in with a morphology score of 0.0471.

Turning to `NCCCNCCCCNCCCN` [spermine] (10 µM), the morphology score came to 0.0211.

In the case of `O=S1(=O)c2cccc3cccc(c23)N1CCCN1CCN(c2ccc(F)cc2)CC1` [fananserin] (10 µM), the morphology score is -0.0356.

As for `CC(C)n1nnc2cc(C(=O)O)ccc21` (10 µM), the morphology score was found to be 0.0496.

In turn, `O=c1c(O)c(-c2ccc(O)c(O)c2)oc2cc(O)ccc12` [fisetin] (10 µM) registered a morphology score of 0.115.

The compound `COC(=O)Nc1nc2cc(C(=O)c3ccccc3)ccc2[nH]1` [mebendazole] (0.833333 µM) had a morphology score of -0.163.

Compound `CCOc1cc(N2CCC(O)CC2)ccc1Nc1ncc2c(n1)N(C)c1ccccc1C(=O)N2C` (0.833333 µM) returned a morphology score of -0.0631.

The compound `c1ccc2c(c1)CN1CCCC1=N2` [desoxypeganine] (10 µM) came in with a morphology score of 0.169.

For the compound `Cc1c(NC(=O)N2CCOCC2)ccc2c1c1ccccc1n2C(C)C` (10 µM), the morphology score stood at 0.121.

The compound `CCC(=O)NCC[C@@H]1CCc2ccc3c(c21)CCO3` [ramelteon] (10 µM) came in with a morphology score of 0.00565.

In turn, `CC(=O)Nc1ccccc1` [acetanilide] (10 µM) registered a morphology score of 0.174.

With `Cc1c(CC(C)(C)C(=O)O)n(Cc2ccc(Cl)cc2)c2ccc(F)cc12` (10 µM), the morphology score is -0.214.

The compound `CCN(CC)CCNC(=O)c1cc(Br)c(N)cc1OC` [bromopride] (10 µM) had a morphology score of -0.115.

As to `N=C(N)NCCC[C@@H](NC(=O)[C@@H]1CCCN1C(=O)[C@@H]1CSSCCC(=O)N[C@@H](Cc2ccc(O)cc2)C(=O)N[C@@H](Cc2ccccc2)C(=O)N[C@@H](CCC(N)=O)C(=O)N[C@@H](CC(N)=O)C(=O)N1)C(=O)NCC(N)=O` [desmopressin-acetate] (10 µM), the morphology score worked out at 0.0379.
